Measured values: article PMC4336329 (PLoS ONE, 2015)
Screen size: about 310,000 compounds; about 14,000 (4.5%) showed an effect of 50% or more. Effects have a minus sign here. The entries come from a sample that favours strong results as a whole.

Each compound was assayed against human ether-à-go-go-related gene (hERG) potassium channel (human, UniProt Q12809) (assay: primary screen, population patch clamp on CHO cells stably expressing hERG; higher = less effect of the substance).
Procedure: Briefly, Chinese hamster ovary (CHO) cells stably expressing the hERG channel were dislodged from tissue culture flasks and dispensed into PPC plates. […] During the recording, background leak currents were estimated by a 100 ms step to -80 mV from an initial holding potential of -70 mV and subtracted from the subsequent current measurement. The campaign was conducted in two phases using slight differences in recording protocol. In the first phase, the initial voltage pulse used a 100 ms step to -30 mV from a holding potential of -70 mV, a 2 s conditioning step to +25 mV, and a 2 s test step to -30 mV. During the second phase of the screen, the potential during the conditioning step was raised to +45 mV. In both phases of the campaign, a secondary voltage pulse was applied using the same parameters as the second phase initial pulse. The initial and secondary pulses were applied in the absence of compound, and upon application of 1 μM and 10 μM test concentrations. […]
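Further: peak tail current of the secondary pulse compared with the same well before compound.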

Chain of human ether-à-go-go-related gene (hERG) potassium channel (Q12809 whole entry, looked up): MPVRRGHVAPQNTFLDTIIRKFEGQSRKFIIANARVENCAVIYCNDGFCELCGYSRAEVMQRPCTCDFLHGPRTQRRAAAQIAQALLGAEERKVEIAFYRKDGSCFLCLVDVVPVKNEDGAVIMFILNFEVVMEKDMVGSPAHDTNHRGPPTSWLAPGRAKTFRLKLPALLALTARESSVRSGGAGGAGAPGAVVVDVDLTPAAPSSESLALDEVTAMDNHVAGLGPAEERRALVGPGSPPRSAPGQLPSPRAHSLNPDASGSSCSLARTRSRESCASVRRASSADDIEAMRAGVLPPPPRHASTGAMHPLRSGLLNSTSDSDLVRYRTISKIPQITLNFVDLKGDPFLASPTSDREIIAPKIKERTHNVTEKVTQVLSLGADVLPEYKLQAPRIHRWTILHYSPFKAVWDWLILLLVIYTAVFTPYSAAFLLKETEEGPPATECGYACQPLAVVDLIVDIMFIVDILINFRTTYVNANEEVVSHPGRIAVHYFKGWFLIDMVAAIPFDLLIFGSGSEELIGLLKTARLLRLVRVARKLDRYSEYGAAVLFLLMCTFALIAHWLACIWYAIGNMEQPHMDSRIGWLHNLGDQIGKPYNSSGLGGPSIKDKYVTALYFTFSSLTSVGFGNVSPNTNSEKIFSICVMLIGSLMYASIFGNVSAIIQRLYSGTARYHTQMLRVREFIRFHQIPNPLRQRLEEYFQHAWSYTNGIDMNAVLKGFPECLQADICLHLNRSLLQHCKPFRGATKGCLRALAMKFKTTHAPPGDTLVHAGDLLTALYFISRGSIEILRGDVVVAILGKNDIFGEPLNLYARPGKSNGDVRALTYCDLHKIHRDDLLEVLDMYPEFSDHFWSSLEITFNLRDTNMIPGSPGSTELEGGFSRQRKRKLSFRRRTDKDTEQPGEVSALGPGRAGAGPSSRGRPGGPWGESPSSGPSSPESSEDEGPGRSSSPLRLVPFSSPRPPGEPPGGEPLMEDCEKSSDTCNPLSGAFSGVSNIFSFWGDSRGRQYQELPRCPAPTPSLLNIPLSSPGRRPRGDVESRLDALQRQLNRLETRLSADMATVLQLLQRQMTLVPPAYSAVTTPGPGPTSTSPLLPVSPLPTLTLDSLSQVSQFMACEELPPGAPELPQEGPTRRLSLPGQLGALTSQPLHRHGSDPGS

| Compound | hERG current change (%, negative = inhibition) at 10uM [%] |
| --- | --- |
| Cc1c(Br)c([N+](=O)[O-])nn1C(C)C(=O)N1CCc2ccccc2C1 (centres unmarked) | -13.4 |
| CCCCn1c(N)c(N(CCC(C)C)C(=O)c2cc(Cl)nc3ccccc23)c(=O)[nH]c1=O | 15.2 |
| CCOC(=O)CNc1c(-c2ccccc2)nc2ccc(Cl)cn12 | -64.4 |
| COc1ccc(NC(=O)Nc2nc3c(s2)CCCC3)cc1 | -26.8 |
| Cc1c(O)ccc2c(CN3CCN(Cc4ccccc4)CC3)cc(=O)oc12 | -61.9 |
| CCOc1ccc(OCC)c(NC(=O)C2CCCN(C(=O)c3ccc(Cl)cc3)C2)c1 (centres unmarked) | -34 |
| Cn1c(SCc2ccc([N+](=O)[O-])cc2)nnc1-c1ccncc1 | -52 |
| Cc1ccc(S(=O)(=O)NCc2ccccc2C)cc1 | 11.6 |
| CCOC(=O)c1c(C)n(C)c2ccc(O)c(CN3CCCCC3)c12 | -55.5 |
| COc1cc(OC)cc(C(=O)N2CCN(C3CCCCC3)CC2)c1.O=C(O)C(=O)O | -23.4 |
| Br.C=CCN1CCc2cc(O)c(O)cc2C(c2ccccc2)C1 (centres unmarked) | -23.9 |
| CCN(CC(=O)Nc1cccc(S(N)(=O)=O)c1)Cc1nc2ccccc2c(=O)[nH]1 | 3.49 |
| COc1ccc(OC)c(NC(=O)C(=O)NNC(=O)c2cccs2)c1 | 10.9 |
| COC(=O)c1ccccc1NC(=O)CN1CCN(C23CC4CC(CC(C4)C2)C3)CC1 | -77.5 |
| O=C(O)c1ccc(N2C(=O)c3cccc(Oc4ccc(Cl)cc4)c3C2=O)cc1 | -80.7 |
| Cc1ccc2[nH]c3c(c2c1)CN(C)CC3.Cl | -5.01 |
| Cc1ccc(C)c(N2CC(O)(c3cccs3)[N+]3=C2CCCC3)c1.[Br-] (centres unmarked) | -23 |
| Cc1ccc(C(=O)NCCNS(=O)(=O)c2ccccc2)cn1 | 12.7 |
| Cn1c(SCC(=O)N2CCN(c3ccccc3)CC2)nnc1-c1ccncc1 | -19.5 |
| COc1cc(C(CC(=O)Nc2ccc(C)cn2)N2Cc3ccccc3C2=O)cc(OC)c1OC (centres unmarked) | -1.38 |
